Source: PubChem BioAssay AID1159580 (chemical genetic matrix, 2015)
Among all 5,500 compounds or so, about 2,000 (36%) were called active. Roughly 18% stayed inconclusive and do not appear here. Cut-off read from the data, not from the text of the source: active = normalized growth mostly below about 0.91 (no sharp cut-off); inconclusive = no clear call, values can overlap the other calls; inactive = mostly above about 0.92. This is one part of the list.

Experiment: chemical genetic growth profiling, strain panel (AID 1159580);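 note: tested at 20 µM; growth read once vehicle control cultures reached saturation at 30 °C; 1 = growth at the plate median or of vehicle wells; lower values mean less growth of the strain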
Conditions: growth OD

Measured: normalized growth

CCCCCCCCCCCCCCCCCCOCC(O)CO (stereo not drawn)
inactive: S. cerevisiae deletion strains, locus YJR043C, strain POL32, active compounds read low 1.01 | S. cerevisiae deletion strains, locus YJR066W, strain TOR1, active compounds read low 0.965 | S. cerevisiae deletion strains, locus YKL009W, strain mrt4, active compounds read low 1.04 | S. cerevisiae deletion strains, locus YKL068W, active compounds read low 1.01 | S. cerevisiae deletion strains, locus YKL085W, strain MDH1 (second series), active compounds read low 0.986 | S. cerevisiae deletion strains, locus YKL085W, strain MDH1, active compounds read low 0.986 | S. cerevisiae deletion strains, locus YKL160W, strain elf1, active compounds read low 1.01 | S. cerevisiae deletion strains, locus YKR001C, strain vps1, active compounds read low 1.04 | S. cerevisiae deletion strains, locus YKR026C, strain gcn3, active compounds read low 1 | S. cerevisiae deletion strains, locus YKR091W, strain srl3, active compounds read low 0.995 | S. cerevisiae deletion strains, locus YLL001W, strain dnm1, active compounds read low 0.997 | S. cerevisiae deletion strains, locus YLL026W, active compounds read low 0.983 | S. cerevisiae deletion strains, locus YLL041C, strain sdh2, active compounds read low 0.997 | S. cerevisiae deletion strains, locus YLR027C, strain aat2, active compounds read low 0.998 | S. cerevisiae deletion strains, locus YLR039C, strain RIC1, active compounds read low 1.04 | S. cerevisiae deletion strains, locus YLR058C, strain SHM2, active compounds read low 0.999 | S. cerevisiae deletion strains, locus YLR102C, strain apc9, active compounds read low 1.01 | S. cerevisiae deletion strains, locus YLR113W, strain HOG1, active compounds read low 0.995 | S. cerevisiae deletion strains, locus YLR221C, strain rsa3, active compounds read low 1 | S. cerevisiae deletion strains, locus YLR258W, strain gsy2, active compounds read low 0.975 | S. cerevisiae deletion strains, locus YLR262C, strain YPT6 (second series), active compounds read low 1 | S. cerevisiae deletion strains, locus YLR262C, strain YPT6, active compounds read low 1.01 | S. cerevisiae deletion strains, locus YLR268W, strain sec22, active compounds read low 1.05 | S. cerevisiae deletion strains, locus YLR320W, strain mms22, active compounds read low 0.979 | S. cerevisiae deletion strains, locus YLR330W, strain CHS5, active compounds read low 1.02 | S. cerevisiae deletion strains, locus YLR342W, strain FKS1 (second series), active compounds read low 1.04 | S. cerevisiae deletion strains, locus YLR342W, strain FKS1, active compounds read low 0.987 | S. cerevisiae deletion strains, locus YLR357W, strain rsc2, active compounds read low 0.932 | S. cerevisiae deletion strains, locus YLR370C, strain arc18, active compounds read low 0.998 | S. cerevisiae deletion strains, locus YLR371W, strain rom2, active compounds read low 1.02 | S. cerevisiae deletion strains, locus YLR384C, strain iki3, active compounds read low 0.986 | S. cerevisiae deletion strains, locus YLR418C, strain cdc73, active compounds read low 0.976 | S. cerevisiae deletion strains, locus YML016C, strain PPZ1, active compounds read low 1.01 | S. cerevisiae deletion strains, locus YML032C, strain rad52, active compounds read low 0.983 | S. cerevisiae deletion strains, locus YML120C, strain ndi1, active compounds read low 1.01 | S. cerevisiae deletion strains, locus YML124C, strain tub3, active compounds read low 1 | S. cerevisiae deletion strains, locus YMR058W, strain fet3, active compounds read low 0.999 | S. cerevisiae deletion strains, locus YMR078C, strain ctf18, active compounds read low 1 | S. cerevisiae deletion strains, locus YMR125W, strain sto1, active compounds read low 0.955 | S. cerevisiae deletion strains, locus YMR129W, active compounds read low 0.989 | S. cerevisiae deletion strains, locus YMR205C, strain PFK2, active compounds read low 0.96 | S. cerevisiae deletion strains, locus YMR223W, strain ubp8, active compounds read low 1.01 | S. cerevisiae deletion strains, locus YMR231W, strain pep5, active compounds read low 0.993 | S. cerevisiae deletion strains, locus YMR263W, strain SAP30, active compounds read low 1 | S. cerevisiae deletion strains, locus YMR307W, strain GAS1, active compounds read low 1.01 | S. cerevisiae deletion strains, locus YNL067W, strain RPL9B, active compounds read low 1.01 | S. cerevisiae deletion strains, locus YNL071W, strain lat1, active compounds read low 1 | S. cerevisiae deletion strains, locus YNL128W, strain TEP1, active compounds read low 1.02 | S. cerevisiae deletion strains, locus YNL183C, strain NPR1, active compounds read low 0.974 | S. cerevisiae deletion strains, locus YNL209W, strain ssb2, active compounds read low 0.999 | S. cerevisiae deletion strains, locus YNL233W, strain BNI4, active compounds read low 1.01 | S. cerevisiae deletion strains, locus YNL248C, strain rpa49, active compounds read low 1.01 | S. cerevisiae deletion strains, locus YNL250W, strain rad50, active compounds read low 1 | S. cerevisiae deletion strains, locus YNL271C, strain bni1, active compounds read low 1 | S. cerevisiae deletion strains, locus YNL298W, strain CLA4, active compounds read low 1 | S. cerevisiae deletion strains, locus YNL307C, strain MCK1, active compounds read low 1.01 | S. cerevisiae deletion strains, locus YNL322C, strain KRE1 (second series), active compounds read low 0.998 | S. cerevisiae deletion strains, locus YNR049C, strain mso1, active compounds read low 0.995 | S. cerevisiae deletion strains, locus YNR052C, strain pop2, active compounds read low 0.999 | S. cerevisiae deletion strains, locus YOL012C, strain htz1 0.72 | S. cerevisiae deletion strains, locus YOL147C, strain pex11, active compounds read low 1 | S. cerevisiae deletion strains, locus YOR001W, strain rrp6, active compounds read low 0.996 | S. cerevisiae deletion strains, locus YOR061W, strain CKA2, active compounds read low 1 | S. cerevisiae deletion strains, locus YOR069W, strain VPS5, active compounds read low 1.01 | S. cerevisiae deletion strains, locus YOR070C, strain gyp1, active compounds read low 0.997 | S. cerevisiae deletion strains, locus YOR080W, strain dia2, active compounds read low 0.977 | S. cerevisiae deletion strains, locus YOR083W, strain WHI5, active compounds read low 1.02 | S. cerevisiae deletion strains, locus YOR106W, strain vam3, active compounds read low 1.01 | S. cerevisiae deletion strains, locus YOR136W, strain idh2, active compounds read low 1.02 | S. cerevisiae deletion strains, locus YOR144C, strain elg1, active compounds read low 1.01 | S. cerevisiae deletion strains, locus YOR184W, strain ser1, active compounds read low 0.995 | S. cerevisiae deletion strains, locus YOR231W, strain MKK1, active compounds read low 1 | S. cerevisiae deletion strains, locus YOR265W, strain rbl2, active compounds read low 0.987 | S. cerevisiae deletion strains, locus YOR270C, strain vph1, active compounds read low 1.03 | S. cerevisiae deletion strains, locus YOR290C, strain snf2, active compounds read low 0.973 | S. cerevisiae deletion strains, locus YOR316C, strain cot1, active compounds read low 0.997 | S. cerevisiae deletion strains, locus YPL051W, strain arl3, active compounds read low 1.01 | S. cerevisiae deletion strains, locus YPL078C, strain atp4, active compounds read low 1.01 | S. cerevisiae deletion strains, locus YPL106C, strain sse1, active compounds read low 0.953 | S. cerevisiae deletion strains, locus YPL240C, strain hsp82, active compounds read low 0.985 | S. cerevisiae deletion strains, locus YPL241C, strain CIN2, active compounds read low 0.998 | S. cerevisiae deletion strains, locus YPL256C, strain CLN2, active compounds read low 0.983 | S. cerevisiae deletion strains, locus YPR119W, strain clb2, active compounds read low 1 | S. cerevisiae deletion strains, locus YPR141C, strain kar3, active compounds read low 1 | S. cerevisiae deletion strains, locus YPR163C, strain tif3, active compounds read low 1.02 | S. cerevisiae deletion strains, locus YPR167C, strain met16, active compounds read low 1.02 | S. cerevisiae deletion strains, strain wtn01, active compounds read low 1.04 | S. cerevisiae strains, strain wild type, active compounds read low 0.995
